Measured values taken from PubChem BioAssay AID2284354 (EPA ToxCast).
Records with an inconclusive call do not appear. Active and inactive are the calls of the source. The calls were made as follows: active = hit-call score of the fitted dose curve at least 0.9, where 1 is the maximum; inconclusive = response in the unintended direction; inactive = score below 0.9.

These compounds were tested against human Retinoid X Receptor beta (RXRb), RXRB (gene 6257) (UniProt P28702) (assay: ATG_hRXRb_EcoTox2: Attagene TRANS-FACTORIAL EcoTox-2 HepG2 Assay for human Retinoid X Receptor beta (RXRb)).
human Retinoid X Receptor beta (RXRb), RXRB (gene 6257), sequence (P28702 whole entry, looked up): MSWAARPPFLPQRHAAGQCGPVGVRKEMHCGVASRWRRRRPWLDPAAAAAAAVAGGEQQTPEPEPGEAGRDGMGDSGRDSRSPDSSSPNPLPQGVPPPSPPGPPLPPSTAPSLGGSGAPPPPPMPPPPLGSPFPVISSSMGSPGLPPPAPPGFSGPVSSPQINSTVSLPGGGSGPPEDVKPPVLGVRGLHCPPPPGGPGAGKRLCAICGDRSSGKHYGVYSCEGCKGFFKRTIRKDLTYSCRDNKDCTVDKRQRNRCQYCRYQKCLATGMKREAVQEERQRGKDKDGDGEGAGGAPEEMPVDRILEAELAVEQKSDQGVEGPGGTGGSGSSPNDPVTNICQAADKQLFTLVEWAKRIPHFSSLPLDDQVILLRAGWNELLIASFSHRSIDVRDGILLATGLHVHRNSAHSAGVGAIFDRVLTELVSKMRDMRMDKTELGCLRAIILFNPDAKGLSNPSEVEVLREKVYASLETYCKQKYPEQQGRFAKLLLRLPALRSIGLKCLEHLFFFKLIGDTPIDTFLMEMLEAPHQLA
Protocol: ATG_EcoTox2 is a cell-based, multiplexed assay created by modifying the existing Attagene TRANS-FACTORIAL system to include a panel of nuclear receptors from some or all the following species: human (Homo sapiens), african clawed frog (Xenopus laevis), rainbow trout (Oncorhynchus mykiss), japanese medaka (Oryzias latipes), and zebrafish (Danio rerio). The ECOTOX2-FACTORIAL format uses HepG2, a human liver cell line, with measurements taken at 24 hours after chemical dosing in a 24-well plate. ATG_hRXRb_EcoTox2 is one of 29 assay components calculated in the ATG_EcoTox2 assay. It is designed to make measurements of mRNA induction, a form of inducible reporter, as detected with fluorescence intensity signals by Reverse transcription polymerase chain reaction (RT-PCR) and Capillary electrophoresis technology.The assay endpoint ATG_hRXRb_EcoTox2 was analyzed in the positive analysis fitting direction relative to DMSO as the negative control and baseline of activity. Using a type of inducible reporter, measures of mRNA for gain-of-signal activity can be used to understand the reporter gene at the transcription factor-level as they relate to the gene RXRb. Furthermore, this assay endpoint can be referred to as a primary readout, because this assay has produced multiple assay endpoints where this one serves a reporter gene function. To generalize the intended target to other relatable targets, this assay endpoint is annotated to the nuclear receptor intended target family, where the subfamily is non-steroidal.
Human liver HepG2 cells are transiently transfected with multiple reporter transcription units (MRTUs) in 6-well plates using FuGene 6 reagent (Roche; 3 ml FuGene/1 mg DNA). The MRTU constructs are regulated by a cis-regulating element (promoter). Each RTU expresses a GAL4-UAS that regulates the transcription of a nearby target reporter gene sequence. A major difference between the CIS and TRANS system is that in CIS activities of endogenous TFs are measured, whereas the TRANS assay evaluates changes in activities of exogenous, chimeric NR-Gal4 proteins. […] At the end of 24 hour incubation, total RNA was isolated using TriZol reagent (Invitrogen). The isolated RNA is then reverse-transcribed using oligo(dT) primer and Mo-MLV reverse transcriptase (Invitrogen) with DNAse I (Ambion) treatment for 30 min. The one-tenth of the produced cDNA was amplified by PCR using Taq DNA polymerase (Invitrogen) and two reporter sequence-specific primers. The PCR products were fluorescently labeled by primer extension with 6-arboxyfluorescein (6-FAM) 5'-labeled reporter sequence-specific primer (2 min at 95 C, 20 s at 68 C and 10 min at 72 C) and these products were digested with 5U of HpaI (New England Biolabs) for 2h at 37 C. The fragments were purified using Qiaquick PCR columns (Qiagen), analyzed on an ABI 3130xL genetic analyzer (Applied Biosystems) with peak positions identified by using a set of X-rhodamine (ROX)-labeled MapMarker1000 molecular weight standards (BioVentures). The raw capillary electrophoresis data was processed using Attagraph software (Attagene).
`CC(C)OC(=O)C(C)(C)Oc1ccc(C(=O)c2ccc(Cl)cc2)cc1` was tested, and the outcome was “inactive”.
In the case of `CN(CCOc1ccc(CC2SC(=O)NC2=O)cc1)c1ccccn1` (centres undefined), the AC50 is reported as 13 µM (active).
For `CC(c1cc2ccccc2s1)N(O)C(N)=O` (centres undefined), the outcome was “inactive”.
For `Cc1ccc(C)c(OCCCC(C)(C)C(=O)O)c1`, the AC50 was 18.6 µM (active).
In the case of `C[C@]12C=CC(=O)C=C1CC[C@@H]1[C@@H]2C(=O)C[C@@]2(C)[C@H]1CC[C@]2(O)C(=O)CO`, the outcome is reported as “inactive”.
`CC(C)(Oc1ccc(C2CC2(Cl)Cl)cc1)C(=O)O` (centres undefined) was tested, and the outcome was “inactive”.
In the case of `CC(C)(Oc1ccc(Cl)cc1)C(=O)O`, the outcome is reported as “inactive”.
For `CC(C)(Oc1ccc(CCNC(=O)c2ccc(Cl)cc2)cc1)C(=O)O`, the outcome was “inactive”.
For `C[C@@H]1C[C@H]2[C@@H]3CCC4=CC(=O)C=C[C@]4(C)[C@@]3(F)[C@@H](O)C[C@]2(C)[C@@]1(O)C(=O)COP(=O)(O)O`, the outcome was “inactive”.
